In ChEMBL document CHEMBL4513216, “Probing the Open Global Health Chemical Diversity Library for Multistage-Active Starting Points for Next-Generation Antimalarials” (ACS Infect Dis, 2020):
In all, about 69,000 compounds went through this assay and about 8,600 (12%) showed an effect of 50% or more. The sample as a whole holds a higher share of strong results than the screen did.

tested on: Plasmodium berghei; assay: Screen against P. berghei liver stage (PbLuc), transformed with Luciferase, at 10uM; assay type: functional, HepG2; settings: tested at 10 uM

SMILES	INHIBITION [%]
CN1CCN(c2ccccc2NC(=O)NCC[S+](C)[O-])CC1 (stereo not given)	39.3
O=C(NCCCN1CCOCC1)c1ccc(-n2ccc3ccccc32)s1	29.3
COc1ccc(CC(=O)NCCNS(=O)(=O)c2ccc(C)cc2)cc1	-57.5
O=S(=O)(N1CCOCC1)N1CCCCC1CCn1cccn1 (stereo not given)	-84.5
Cc1ccc(NC(=O)NCCn2cnc(C)c(C)c2=O)cc1F	-16.4
Cn1c(=O)c2cc(C(=O)NCCc3ccccc3)ccc2n(C)c1=O	-0.371
OCC1(CCOc2ccccc2)CCCN(c2ccc(Cl)cn2)C1 (stereo not given)	83.3
Cc1cc(Cc2ccccc2C)cc(C2CCCNC2)n1 (stereo not given)	-11.4
CNC(=O)Cc1n[nH]c(-c2cncc(Br)c2)n1	-6.61
CC(C)(C)c1cc(=O)[nH]c(-c2ccccc2CN2CCCCCC2)n1	-7.65
CCN1C(=O)CCC12CCCN(Cc1nccs1)C2 (stereo not given)	46.2
CC(=O)c1cccc(NC(=O)N(CCO)C2CCc3ccccc32)c1 (stereo not given)	24.8
Cc1ccccc1OC1CN(Cc2c(C)nc3ccccn23)C1	91.8
CCCN1CCC(Cc2nc(CN3CCN(C)CC3)no2)CC1	54.4
O=C1CC2(CCN(c3nccc(-c4cc(C(=O)O)ccn4)n3)CC2)CN1	64.9
O=C(NCCC1COc2ccccc2O1)c1ccc(N2CC(O)C2)nc1 (stereo not given)	59.5
CN1CCC(c2cc(C(F)(F)F)n3ccnc3n2)CC1	26.3
CCCc1nc(N2CCN(Cc3ccccn3)CC2)c2cnn(C)c2n1	27.6
N#Cc1cccc(S(=O)(=O)Nc2c(F)cccc2N2CCCC2)c1	50.1
CCOc1cc(CN(C)CCCO)ccc1OC(F)F	31.4
CCOC(=O)CCCc1ccc2c(c1)CC(=O)N2	3.4
Cn1cc(-c2cnc3n2CCC32CCN(S(=O)(=O)C3CC3)CC2)cn1	63.1
CC(Oc1cc(Cl)cc(Cl)c1)C(=O)NCCS(N)(=O)=O (stereo not given)	34.7
Cn1c(=O)oc2cc(Nc3nccnc3C#N)ccc21	36.5

SMILES	INHIBITION [%]
COCC1CC2(CCN(c3cc(OC)ncn3)CC2)CN1C(C)C (stereo not given)	58.4
Cc1ccc(CN2CCC3(CCCN3S(C)(=O)=O)CC2)s1	25.8
COCCc1noc(CN2CCc3nn(C(C)C)c(=O)cc3C2)n1	48.2
Cc1cc(C2CCCN2C(=O)NCc2ccccn2)on1 (stereo not given)	48.5
O=C(c1cnccn1)N1CCN2C[C@H](Oc3cccc(F)c3)C[C@H]2C1	47.5
Cc1csc(NC(=O)C2CSCCC(=O)N2)n1 (stereo not given)	24.5
COc1ccc2c3c1CN(S(C)(=O)=O)CC3=CC(C)(C)CO2	29.8
c1csc(CN2Cc3nccn3CC(Cn3cncn3)C2)n1 (stereo not given)	28.5
Cc1ncsc1C(=O)NCCSCc1cccs1	63.4
c1cnc(N2CCCC(NCc3cccc4c3OCCO4)C2)nc1 (stereo not given)	22.9
NC(=O)NC(=O)CN1CCN(c2nccs2)CC1	24
CC(C)C(O)CNC(=O)Nc1cnn(Cc2ccccc2)c1 (stereo not given)	4.82
Cn1cc(-c2cnc(N3CCOCC3)nc2)cc1C(=O)N1CCCC1	-50.9
CCc1cnc(N)nc1NCCC(=O)NC1CCCCC1	68.4
Cc1cc(CN(C)Cc2cc3c(cc2OC(F)F)OCO3)on1	-19.9
Cc1ccc(N2CCO[C@H]3CN(C(=O)c4cccc(C)n4)C[C@H]32)nn1	53
CCOc1ncccc1NC(=O)c1cccs1	-10.9
Cc1csc(CCNCc2cnc3c(c2)c(C)nn3C)n1	-14.8
CC(C)C(NC(=O)c1ccc(=O)[nH]c1)c1nnc2n1CCNCC2 (stereo not given)	12.6
c1nn(C2CCCCC2)cc1-c1cncn1CCCN1CCCCC1	18.75
c1cnc(N2CCN3C[C@H](Oc4cncnc4)C[C@H]3C2)nc1	34.5
O=S(=O)(NC[C@]12COC[C@H]1CN(c1ncc(F)cn1)C2)C1CC1	-15.6
Cc1nn(C)cc1C(=O)N1CCCC(n2nnc3cc(F)ccc32)C1 (stereo not given)	-3.31
CCCc1noc(CNc2ccc(C(=O)N3CCCC3)cc2C)n1	12.7

SMILES	INHIBITION [%]
CC(C)(C)c1cnc(CN2CCC(NC(=O)Nc3ccccc3)CC2)o1	39.4
Cn1cc(N2CC[C@@H]3CN(Cc4ccncc4)C[C@H]3C2=O)cn1	58.4
O=C(c1ccco1)N1CCC(n2nc(-c3cccs3)ccc2=O)CC1	5.11
CCN1Cc2c(C(=O)NC)ncn2-c2ccccc2S1(=O)=O	45.1
Cc1nc(CN2CCOCC3(CCCN(c4cnccn4)C3)C2)cs1 (stereo not given)	15.4
Cc1nc(C)c(C(=O)N2CCC(O)(Cn3ccc4ccncc43)CC2)s1	-57.4
O=C(Cn1cc(-c2ccccc2)cn1)NC(C1CC1)C1CC1	34.7
Cc1nc([C@@H]2C[C@H]3CN(Cc4scnc4C)C[C@H]3O2)no1	-35.2
Cc1csc2c(C3CCCN(C(=O)Cn4cncn4)C3)nc(C)n12 (stereo not given)	7.19
c1cc(NCc2cscn2)cc(OCCN2CCCCC2)c1	56.1
CC(NC(=O)Cn1ccc(=O)n(C)c1=O)c1ccccc1F (stereo not given)	-27.8
CC(C)(C)Nc1c(C2CCN(C(=O)C(C)(C)C)CC2)nc2ccccn12	30.3
COc1ccc(C(=O)N2CCCC2c2cnn(C)c2)cn1 (stereo not given)	-11.9
COc1ccc(NC(=O)C(C)n2cncn2)cn1 (stereo not given)	-33.9
COc1ccccc1C(O)CNC(=O)Nc1cccnc1OC (stereo not given)	-13.5
Cc1noc2nc(C3CCN(Cc4ccccn4)CC3)cc(C(F)F)c12	47.1
CCN(CC)CCCNCc1cc2cccc(C)c2[nH]c1=O	-36.4
O=C(c1cccnc1N1CCOC(c2ccc(Cl)cc2)C1)N1CCCC1 (stereo not given)	45.1
Cc1nc(N2CCN(C(=O)c3ccco3)CC2)c2c(n1)c(C)nn2C	7.66
CC(NCc1cnc(C2CCC2)s1)c1cccc(-n2cccn2)c1 (stereo not given)	75.3
CC(C)CNC(=O)CN1CCCC(c2ccc(C(=O)O)cc2)C1 (stereo not given)	33
Cc1noc(C(C)N2CCN(Cc3cccc(C#N)c3)CC2)n1 (stereo not given)	21.5
